{"source": "the OligoGym collection"}
{"target": "ACSL3", "test": "pooled miR-30 sensor sort-seq; sequence = guide strand", "details": "shRNA"}
{"sequence": "TAAAGTATCACATCCAGGGTAT", "sensor-assay potency score (higher = more potent)": 0.0296}
{"sequence": "TAATCTTTAAGCATCCATCGGG", "sensor-assay potency score (higher = more potent)": 0.641}
{"sequence": "TTATCTAAAGTATCACATCCAG", "sensor-assay potency score (higher = more potent)": -0.397}
{"sequence": "ATACTGTCCAAGAATAACCTTT", "sensor-assay potency score (higher = more potent)": -0.208}
{"sequence": "TTTTTCTTGTCTTGACTCGGAG", "sensor-assay potency score (higher = more potent)": -0.445}
{"sequence": "TTTACTAGTAATGATGTTGGTC", "sensor-assay potency score (higher = more potent)": 0.628}
{"sequence": "TTGCTGAAATAGCAGCTTCGGA", "sensor-assay potency score (higher = more potent)": -0.935}
{"sequence": "AATCTTTAAGCATCCATCGGGT", "sensor-assay potency score (higher = more potent)": -0.577}
{"sequence": "TATTGTAGTCCCACACTTCGGA", "sensor-assay potency score (higher = more potent)": 0.568}
{"sequence": "TTTCACAGCAAACTAATGGTGC", "sensor-assay potency score (higher = more potent)": -0.648}
{"sequence": "TTGAATTTACAGGCTTTGCTTT", "sensor-assay potency score (higher = more potent)": -0.455}
{"sequence": "TTTTGCTTCATTTTTGTAGTAC", "sensor-assay potency score (higher = more potent)": 0.298}
{"sequence": "TTCTTTACTAGTAATGATGTTG", "sensor-assay potency score (higher = more potent)": 0.0529}
{"sequence": "TAATTCTAGAACATGGGCCAGA", "sensor-assay potency score (higher = more potent)": -0.696}
{"sequence": "TACTAGTGGAAGATTCTTCAAA", "sensor-assay potency score (higher = more potent)": -0.312}
